Pol iota inh – qHTS for Inhibitors of Polymerase Iota; DNA polymerase iota (Homo sapiens), Q9UNA4; Pol iota fluorescent replication assay, 10 min; Potency, µM (top dose mostly 115 µM), for the others: at the highest dose activity, negative = inhibition, usual class: inhibitors; 390,000 tested, 1% active; AID 588590, 2011; also: potency is read from the fitted curve at half-maximal effect
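Fluorescent replication assay read twice, at 0 min and 10 min after adding 50 nM (final) substrate. Enzyme (10 nM) and compounds were first incubated 15 min at room temperature; enzyme-free buffer wells were negative controls.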
PI4K2A inh – qHTS for small molecular inhibitors of PI4K2A. 420,000 tested, 0.13% active. AID 1346378, 2018. purified PI4K2A, ADP-Glo luminescence, 1 h; stronger effect = lower value. activity change, negative = inhibition, % at 76.9 µM; in the data active = activity change below about -50%; inconclusive = mostly about -30% to -49%;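 also: -100% = wells without enzyme as full effect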
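Compounds are screened against recombinant PI4K2A using PI as substrate and ATP, the latter dispensed at 300 microM. Reactions run one hour at ambient temperature before ADP-Glo detection; full inhibition defined by wells lacking enzyme.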
Pol kappa inh – qHTS for Inhibitors of Polymerase Kappa | Potency, µM (top dose mostly 107 µM), for inactives: at the top dose activity, negative = inhibition, actives largely listed as inhibitors | 400,000 tested, 0.53% active | AID 588579, 2011 | purified Pol kappa, fluorescent DNA synthesis assay, 10 min; also: potency is read from the fitted curve at half-maximal effect; % is scaled to controls: 0 for no effect and ±100 for the full control effect
Target sequence (Q9UBT6 whole entry, looked up): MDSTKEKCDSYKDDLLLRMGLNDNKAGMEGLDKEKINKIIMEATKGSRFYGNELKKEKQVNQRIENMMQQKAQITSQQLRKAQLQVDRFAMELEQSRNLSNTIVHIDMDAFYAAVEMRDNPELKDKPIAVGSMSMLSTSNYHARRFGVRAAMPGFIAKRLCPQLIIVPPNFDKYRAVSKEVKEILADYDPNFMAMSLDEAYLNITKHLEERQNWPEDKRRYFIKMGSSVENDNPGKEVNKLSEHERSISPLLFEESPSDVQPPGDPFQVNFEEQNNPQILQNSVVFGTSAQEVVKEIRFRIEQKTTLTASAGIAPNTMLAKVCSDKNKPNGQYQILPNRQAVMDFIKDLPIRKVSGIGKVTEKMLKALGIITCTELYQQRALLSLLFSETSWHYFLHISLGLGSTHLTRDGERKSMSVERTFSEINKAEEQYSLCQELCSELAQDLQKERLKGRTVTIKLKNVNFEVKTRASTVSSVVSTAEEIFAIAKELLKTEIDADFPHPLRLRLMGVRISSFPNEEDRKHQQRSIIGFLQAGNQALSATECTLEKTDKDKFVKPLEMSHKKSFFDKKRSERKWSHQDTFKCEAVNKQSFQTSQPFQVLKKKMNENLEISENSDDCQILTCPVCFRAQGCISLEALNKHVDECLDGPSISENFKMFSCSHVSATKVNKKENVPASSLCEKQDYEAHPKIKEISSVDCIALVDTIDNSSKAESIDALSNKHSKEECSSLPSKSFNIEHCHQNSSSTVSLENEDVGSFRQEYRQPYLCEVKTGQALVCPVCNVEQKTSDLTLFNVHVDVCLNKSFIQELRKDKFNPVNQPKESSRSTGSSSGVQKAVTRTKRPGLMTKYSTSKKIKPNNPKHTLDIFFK
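First, compounds were pin-transferred onto 10 nM Pol kappa. After 15 min at room temperature, substrate was added to 50 nM final. Fluorescence was then measured kinetically at 0 and 10 min.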
Pol beta inh – qHTS Assay for Inhibitors of DNA Polymerase Beta. P06746. Pol beta primer extension/strand displacement, fluorescence kinetic. Potency, µM (doses to about 114 µM), inactives show at the top dose activity change, negative = inhibition, hits mostly inhibitors. 340,000 tested, 1.3% active. AID 485314, 2010; also: potency is read from the fitted curve at half-maximal effect; % is scaled to controls: 0 for no effect and ±100 for the full control effect
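Enzyme-only controls used 10 nM Pol beta; buffer lacking enzyme served as negative control. Compound preincubated 15 min, then 50 nM substrate added; 0 and 10 min reads at room temperature.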
Pol eta inh – qHTS for Inhibitors of Polymerase Eta; Potency, µM (top dose mostly 114 µM), inactives show at the top dose activity change, negative = inhibition, most hits filed as inhibitors; recombinant Pol eta, fluorescent DNA replication assay; DNA polymerase eta (Homo sapiens), Q9Y253; 390,000 tested, 1.2% active; also: potency is read from the fitted curve at half-maximal effect; % is scaled to controls: 0 for no effect and ±100 for the full control effect
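Pol eta at 10 nM preincubated with compounds 15 min at room temperature; reaction started with fluorescent substrate (50 nM final) and read kinetically at 0 and 10 min.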
PI5P4Ka inh – qHTS for Inhibitors of phosphatidylinositol 5-phosphate 4-kinase (PI5P4K); Phosphatidylinositol 5-phosphate 4-kinase type-2 alpha (Homo sapiens), P48426; 330,000 tested, 1.2% active; PI5P4Kalpha enzyme, ADP-Glo luminescence, 60 min; stronger effect = lower value; AID 652105, 2013; max response, %; active = max response of -50% or lower; inconclusive = between -30% and -50%; inactive = -30% or higher; also: value at the top dose of about 77 µM; % is scaled to controls: 0 for no effect and ±100 for the full control effect
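Enzyme plus substrate dispensed, test compounds pinned in, then ATP (5 microM final) added. After 60 min at RT, ADP-Glo reagent 1 for 45 min and reagent 2 for 30 min preceded luminescence imaging.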
* = called active by the depositor; ? = inconclusive; . = no result given; [ ] = another dose, or the depositor's remark. This is a sample that favours compounds with a hit; in the whole collection about 2.8% have one here. Unless noted, calls follow the shape of the dose curve; as a rule, active = well fitted inhibition curve with a large enough effect; inconclusive = small, poorly fitted or top-dose-only effect, or another doubt; inactive = no such curve, though single readings can be large or run the other way.

SMILES | Pol iota inh | PI4K2A inh | Pol kappa inh | Pol beta inh | Pol eta inh | PI5P4Ka inh
CCN1C(=O)CC(c2ccccc2)CC1=O | 79µM* | -5 | 6% | . | 5% | -1
CCOC(=O)Cc1cc(=O)n2[nH]c(-c3ccc(C)cc3)cc2n1 | 79µM* | -10 | -38% | 22µM* | ? | .
COc1cccc(NC(=O)c2nnn(CC(=O)Nc3cc(C)cc(C)c3)c2N)c1 | ? | -3 | -28% | 89µM* | -6% | -16
O=C(COC(=O)/C=C/c1ccco1)Nc1ccccc1 | ? | -2 | -32% | 22µM* | ? | -18
O=C1CN(C(=O)COC(=O)c2ccc(N3CCCCCC3)c([N+](=O)[O-])c2)c2ccccc2N1 | 67% | -5 | -13% | ? | -18% | -5
CC[C@]12c3[nH]c4cc(-c5ccco5)ccc4c3CCN1C(=O)[C@@H](CC(=O)NCC13CC4CC(CC(C4)C1)C3)C[C@@H]2C(=O)N1CCN(C(=O)c2ccco2)CC1 | 28µM* | -23 | -26% | . | -13% | -51*
Cn1c(Cl)nc2ccccc21 | 10% | 0 | -19% | -1% | 2% | -2
O=C(O)CC/C(=C/c1cccc(NC(=O)c2ccccc2Cl)c1)c1nc2ccccc2s1 | ? | 6 | 0% | . | ? | ?
O=C(CNC(=O)c1ccc2c(c1)OCO2)N/N=C/c1cc(Br)ccc1O | -18% | 0 | -13% | 45µM* | -6% | 10
Cc1ccccc1NC(=O)Cc1nc(COC(=O)CCNS(=O)(=O)c2ccccc2)cs1 | -4% | 2 | -10% | . | -8% | -8
CCNc1nc(N2CCCN(C)CC2)nc2cc(OC)c(OC)cc12 | 0% | . | -1% | . | . | .
COc1cc(/C=C/c2[nH]c(=O)[nH]c(=O)c2[N+](=O)[O-])cc(OC)c1O | -10% | -19 | -5% | 19% | -20% | -88*
Oc1cccc(CN2CCOCC2)c1O | 20µM* | -12 | 28µM* | . | 2% | -16
CC(=O)COC(=O)c1ccc2noc(-c3ccccc3)c2c1 | -21% | -10 | -22% | 45µM* | ? | ?
Cc1ccc(-c2nnn3c2nc(NCCc2ccc(S(N)(=O)=O)cc2)c2ccccc23)cc1 | 85% | 7 | 2% | 5µM* | -29% | -12
Cc1ccc(/C=C/c2nc3ccccc3n2S(=O)(=O)c2ccc(Br)cc2)cc1 | -3% | -63* | -8%[60.1 µM] | -8% | 1% | .
O=C(Nc1cccc(C(F)(F)F)c1)c1cc(CN2CCOCC2)on1 | -4% | 0 | -22% | -5% | -10% | .
Nc1c(S(=O)(=O)O)cc(Nc2ccc(Nc3nc(Cl)nc(Nc4ccc(S(=O)(=O)O)cc4)n3)c(S(=O)(=O)O)c2)c2c1C(=O)c1ccccc1C2=O | 1.6µM* | ? | 2.7µM* | 1.1µM* | 0.63µM* | .
N=C1C2=C3Sc4ccccc4N3CCCC2=NN1c1cccc(S(=O)(=O)O)c1 | ? | -5 | -6% | -1% | ? | -53*
NC(=O)c1ccc(N=Nc2c(O)c3ccccc3[nH]c2=O)cc1 | . | . | . | 33% | . | .
COC(=O)c1c(NC(=O)c2ccccc2)sc(C(N)=O)c1C | 89µM* | 5 | -6% | 14% | -16% | -9
Cc1ccc(-c2[nH]ncc2CNCc2ccccc2)cc1 | 12% | . | 3% | . | . | .
COc1ccc(/C=c2\s/c(=C\C(=O)C(C)(C)C)[nH]c2=O)cc1O | -9% | -6 | -8% | 11% | -21% | -72*
O=c1cc(O)n(-c2ccccc2)c(=S)[nH]1 | ? | -17 | 2% | 22% | -2% | ?
CC(C)c1ccc(Nc2n[nH]c(=S)s2)cc1 | . | 0 | . | . | . | -65*

Source: PubChem (National Center for Advancing Translational Sciences (NCATS))
